A selection: hits, their analogues and other compounds. The true share with any hit is near 7.9%.
HCMV inh = qHTS Assay for inhibitors of the human cytomegalovirus (HCMV); HFF cells, HCMV-luciferase reporter, 72 h; hits give low values; activity change, negative = inhibition, % at 57.5 µM; hit rate 4.5% among 410,000; AID 1259415, 2018; in the data active means activity change below about -60%; inconclusive means no clear call, values can overlap the other calls; inactive means above about -39%; further: on the % scale 0 is the no-effect control and ±100 the full control effect
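Screen run at 2 compound doses on HFFs infected with reporter HCMV, MOI 1 PFU/cell. Luciferase activity from cell lysates at 72 h post infection gave inhibition relative to buffer-only and Salinomycin wells.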
Lassa entry inh = qHTS for Inhibitors of binding or entry into cells for Lassa Virus; Lassa virus pseudotype entry inhibition, cell reporter; Potency, µM (highest dose often 37.9 µM), without a hit: at the highest dose activity change, negative = inhibition, most hits filed as inhibitors; hit rate 1.2% among 300,000; AID 540256, 2011; calls by dose curve; tested in HEK293 cells; further: potency means the concentration at half of the fitted maximal effect; on the % scale 0 is the no-effect control and ±100 the full control effect; nearly all actives have a fitted effect of over 50% in size
Marburg entry inh = qHTS for inhibitors of binding or entry into cells for Marburg Virus; Marburg virus pseudotyped entry inhibition, cell reporter; Potency, µM (series often up to 37.8 µM), inactives show top-dose activity change, negative = inhibition, most hits filed as inhibitors; hit rate 1.8% among 300,000; calls by dose curve; tested in HEK293 cells; further: potency means the concentration at half of the fitted maximal effect; on the % scale 0 is the no-effect control and ±100 the full control effect
HCV inh = qHTS Assay for Inhibitors of Hepatitis C Virus (HCV); AID 651820, 2012; Huh7.5.1 HCVcc-Cre infection, luciferase reporter, 44 h; Potency, µM (doses to about 41.8 µM), without a hit: at the top dose activity change, negative = inhibition, usual class: inhibitors; hit rate 3.4% among 340,000; further: potency means the concentration at half of the fitted maximal effect; on the % scale 0 is the no-effect control and ±100 the full control effect
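Infectious HCV cell culture screen: compound-treated cells (1,000/well, pre-plated 4 h) are infected with HCVcc-Cre at roughly 0.5 moi and grown 44 h. Infection is quantified by luciferase signal after 15 min substrate incubation at room temperature.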
FMDV inh = High Throughput Screening for Foot and Mouth Disease Virus Antivirals. Potency, µM (series often up to 57.9 µM), inactives show at the top dose activity change, negative = inhibition, most hits filed as inhibitors. AID 1159524, 2015. FMDV antiviral cell-based qHTS. hit rate 1.2% among 410,000; calls by dose curve; tested in HEK293T cells; further: read-out not given here; potency means the concentration at half of the fitted maximal effect; on the % scale 0 is the no-effect control and ±100 the full control effect; nearly all actives have a fitted effect of over 45% in size
HCV inh confirm = qHTS Assay for Inhibitors of Hepatitis C Virus (HCV): Confirmation Assay for Cherry-picked Compounds; hit rate 78% among 640; HCVcc-Cre infectious virus cell assay, luciferase, inhibition; Potency, µM (doses to about 41.8 µM), for inactives: at the top dose activity, negative = inhibition, actives largely listed as inhibitors; shares compounds with HCV inh; further: potency means the concentration at half of the fitted maximal effect; nearly all actives have a fitted effect of over 80% in size
HCV cytotox = qHTS Assay for Inhibitors of Hepatitis C Virus (HCV): Cytotoxicity Counterscreen for Cherry-picked Compounds. shares compounds with HCV inh. HCV host cell line cytotoxicity counterscreen. hit rate 22% among 640. Potency, µM (highest dose often 41.8 µM), inactives show at the top dose activity change, negative = cytotoxicity, usual class: inhibitors;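 further: potency means the concentration at half of the fitted maximal effect; 44 h compound exposure; on the % scale 0 is the no-effect control and ±100 the full control effect; nearly all actives have a fitted effect of over 55% in size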
Numbers without * were called inactive; ? = inconclusive; / = not tested or not shown; [ ] = another dose, or the depositor's remark. Unless noted, the call rests on the fitted dose curve; in most records, active means well fitted curve in the direction sought with a large enough effect; inconclusive means small, poorly fitted or top-dose-only effect, or another doubt; inactive means no such curve, though single readings can be large; an effect the other way counts as inactive or inconclusive.

SMILES	HCMV inh	Lassa entry inh	Marburg entry inh	HCV inh	FMDV inh	HCV inh confirm	HCV cytotox
O=C(CNC(=O)c1ccc(F)cc1)OCc1cc(=O)n2nc(C3CC3)sc2n1	9	13%[46.1 µM]	/	/	-5%	/	/
COc1ccc(N(CC(=O)Nc2cccc(N(C)S(C)(=O)=O)c2)S(=O)(=O)c2ccc(C)cc2)cc1	-30	/	/	?	26%	/	/
COc1cc(=O)n2c(c1C(=O)NC(C)c1ccco1)CCN(Cc1ccccc1Cl)CC2 (stereo not drawn)	/	/	/	/	-6%	/	/
O=S1(=O)c2cccc3cccc(c23)N1CCCN1CCN(c2ccc(F)cc2)CC1	/	/	/	/	-25%	/	/
COC(=O)c1cn(-c2ccccc2)nc1-c1ccc(OC)c(OC)c1	-7	/	/	7.9µM*	0%	14µM*	50%
O=C(NCCc1ccccc1)c1ccc(CSc2nc3ccncc3n2Cc2ccc(F)cc2)cc1	-39	-28%[46.1 µM]	7%[46.1 µM]	/	-17%	/	/
Cc1cnc(C=NNC(N)=S)c2cccc(N)c12	-20	8.9µM*	7.1µM*	?	-21%	?	-33%
CCCOc1cccc(C(=O)Nc2cccc(NC(=O)c3ccc(Cl)cc3Cl)c2)c1	-8	1%[46.1 µM]	/	/	-19%	/	/
COc1cc(NC(C)CCCN)c2ncccc2c1Oc1ccccc1 (stereo not drawn)	11	11%	?	7.9µM*	-21%	20µM*	-18%
NC(=S)NN=Cc1nccc2ccccc12	-98*	?	?	2.8µM*	11%	6.3µM*	?
Cc1cc(C(=O)Nc2ccccc2-c2nc(CNC(=O)C3COc4ccccc4O3)c(C)o2)c(C)o1 (stereo not drawn)	/	/	/	/	9%	/	/
Cc1nn2c(NCCCN(C)C)c3c(nc2c1-c1ccccc1)CCCC3	-20	?	7.1µM*	2µM*	-14%	7µM*	6%
Cc1ccc(S(=O)(=O)NCc2ccncc2)c(C)c1C	-83*	-14%[46.1 µM]	?	0.79µM*	-10%	0.79µM*	-95%
O=C(CN1Cc2ccccc2OC(c2ccsc2)C1)NCc1ccc2c(c1)OCO2 (stereo not drawn)	/	/	/	/	-3%	/	/
CCN(CC)CCOC(=O)C(c1ccccc1)C1CCCCC1 (stereo not drawn)	?	/	/	?	-23%	14µM*	14%
CCOc1ccc(NC(=O)CN(C)Cc2cc(=O)n3c(-c4ccccc4)csc3n2)cc1OCC	15	-3%	2%[46.1 µM]	6.3µM*	-18%	?	25%
C/C(=N/Nc1nc(-c2ccccc2)cc(-c2ccc(F)cc2)n1)c1cccc(N)c1	-21	?	-7%	8.9µM*	8%	14µM*	?
O=C(CCl)N1N=C(c2ccco2)CC1c1cccs1 (stereo not drawn)	/	-27%	?	?	?	/	/
COc1ccc(OC)c(NC(=O)c2ccc3c(c2)c(C)c(C)n3Cc2ccc(F)cc2)c1	0	10%[46.1 µM]	/	/	-1%	/	/
Cn1c(=O)c2c(nc(SCC(=O)NCc3ccc4c(c3)OCO4)n2Cc2ccccc2)n(C)c1=O	-18	7%	-12%	2%	0%	?	13%
CCCc1nn2c(=O)cc(COC(=O)c3cccc(NC(=O)c4cccs4)c3)nc2s1	24	10%[46.1 µM]	/	/	12%	/	/
CC(=O)Nc1ccc(Nc2cc(C(C)C)nc3c(-c4ccccc4)c(C)nn23)cc1	?	/	/	2.5µM*	?	14µM*	-17%
Cc1ccc(C2=NCCn3c2c2ccc([N+](=O)[O-])cc2[n+]3[O-])cc1	17	/	/	?	45%	22µM*	30%
COC(=O)c1ccc(OCC2c3cc(OC)c(OC)cc3CCN2C(=O)C(C)C)cc1 (stereo not drawn)	12	9%[46.1 µM]	/	/	?	/	/
O=C(NCc1ccccc1Cl)c1ccc(Cn2c(=O)c3cccn3c3cccnc32)cc1	-18	-13%[46.1 µM]	/	/	-2%	/	/
